In the supplement of paper PMC12350171:
Where a name gives a salt, the structure may show the parent alone.

Columns and labels:
Conditions in all cases: 20 µM
[1] = tested on: Salmonella enterica typhimurium; assay: growth AUC normalised to DMSO control (fraction of control); higher = less growth inhibition, active = hit call of the paper
In short: (§1)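 Pathogens passaged twice anaerobically were inoculated at a starting OD578 of 0.01 into pre-reduced mGAM plates with drug at 20 μM and 1% DMSO, sealed with breathable membranes. Haemophilus parainfluenzae medium was supplemented with hemin and NAD. OD578 was read hourly for 24 h, with three biological replicates. Growth-curve AUC was computed by the trapezoidal rule up to the exponential-to-stationary transition and normalised to DMSO controls on the same plate.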

Shigella flexneri = assay: as above
In short: as §1

Vibrio cholerae = assay: as above
In short: as §1

[2] = tested on: Yersinia pseudotuberculosis; assay: as above
In short: as §1

P. vulgatus RND KO = assay: growth AUC normalised to DMSO control (median) (fraction of control); higher = less growth inhibition, active = hit call of the paper
In short: (§2)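 Area under the growth curve, calculated by the trapezoidal rule up to entry into stationary phase, was normalised to vehicle wells on the same plate. Strains had been passaged twice overnight without oxygen and then grown in mGAM in 96-well plates from OD578 0.01, each with an approved-drug library compound at 20 μM in 1% DMSO. OD578 was read hourly over 24 h in an anaerobic incubator, and the median of three biological replicates is given.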

P. vulgatus WT = assay: as above
In short: as §2

[3] = tested on: S. enterica typhimurium WT; assay: as above
In short: as §2

[4] = tested on: S. enterica typhimurium tolC KO; assay: as above
In short: as §2

Measured: growth AUC normalised to DMSO control
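For growth AUC normalised to DMSO control (median) in this document: active when median AUC fell below 0.1.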

CC(=O)c1ccc2c(c1)N(CCCN1CCC(CCO)CC1)c1ccccc1S2 [Piperacetazine]
inactive: [1] 0.971 | Shigella flexneri 1.05 | Vibrio cholerae 1.03 | [2] 1.01 | P. vulgatus RND KO 1.01 | P. vulgatus WT 1.02 | [3] 1 | [4] 0.948

Cc1ncc([N+](=O)[O-])n1CC(O)CCl (stereo not given) [Ornidazole]
inactive: [1] 0.995 | Shigella flexneri 0.987 | Vibrio cholerae 1.01 | [2] 0.964 | [3] 0.99 | [4] 0.99
active: P. vulgatus RND KO 0.0124 | P. vulgatus WT 0.00943

CCN[C@H]1C[C@H](C)S(=O)(=O)c2sc(S(N)(=O)=O)cc21 [Dorzolamide hydrochloride]
inactive: [1] 1.02 | Shigella flexneri 1.04 | Vibrio cholerae 1.04 | [2] 1.03 | P. vulgatus RND KO 1.05 | P. vulgatus WT 1.05 | [3] 1 | [4] 1.01

CN1CCCCC1CCN1c2ccccc2Sc2ccc([S+](C)[O-])cc21 (stereo not given) [Mesoridazine besylate]
inactive: [1] 0.993 | Shigella flexneri 0.978 | Vibrio cholerae 0.949 | [2] 1.01 | P. vulgatus RND KO 0.941 | P. vulgatus WT 0.885 | [3] 0.997 | [4] 0.944

COc1nc(C)nc(Cl)c1NC1=NCCN1 [Moxonidine]
inactive: [1] 1.01 | Shigella flexneri 1.03 | Vibrio cholerae 1.04 | [2] 1.02 | P. vulgatus RND KO 0.994 | P. vulgatus WT 0.995 | [3] 1 | [4] 0.999

CO[C@@]1(NC(=O)Cc2cccs2)C(=O)N2C(C(=O)O)=C(COC(N)=O)CS[C@@H]21 [Cefoxitin sodium salt]
active: [1] 0.00626 | Shigella flexneri 0.0351 | Vibrio cholerae 0.307 | [2] 0.0451 | P. vulgatus RND KO 0.018 | P. vulgatus WT 0.0178 | [3] 0.00954 | [4] 0.0113

Cn1c(=O)c2c(ncn2CC(O)CO)n(C)c1=O (stereo not given) [Diprophylline]
inactive: [1] 0.986 | Shigella flexneri 0.996 | Vibrio cholerae 0.971 | [2] 1 | P. vulgatus RND KO 1 | P. vulgatus WT 0.989 | [3] 0.991 | [4] 0.998

CCN(CC)Cc1cc(Nc2ccnc3cc(Cl)ccc23)ccc1O [Amodiaquine dihydrochloride dihydrate]
inactive: [1] 0.974 | Shigella flexneri 1.02 | Vibrio cholerae 1 | [2] 0.966 | P. vulgatus RND KO 1 | P. vulgatus WT 0.961 | [3] 0.982 | [4] 1

CC(=O)O[C@@]12CO[C@@H]1C[C@H](O)[C@@]1(C)C(=O)[C@H](O)C3=C(C)[C@@H](OC(=O)[C@H](O)[C@@H](NC(=O)OC(C)(C)C)c4ccccc4)C[C@@](O)([C@@H](OC(=O)c4ccccc4)[C@H]21)C3(C)C [Docetaxel]
inactive: [1] 0.995 | Shigella flexneri 0.982 | Vibrio cholerae 1.07 | [2] 1.04 | P. vulgatus RND KO 0.904 | P. vulgatus WT 0.92 | [3] 1 | [4] 1

CC(=O)OCC(=O)[C@@]12OC3(CCCC3)O[C@@H]1C[C@H]1[C@@H]3CCC4=CC(=O)C=C[C@]4(C)[C@@]3(F)[C@@H](O)C[C@@]12C [Amcinonide]
inactive: [1] 1.01 | Shigella flexneri 1.02 | Vibrio cholerae 1.04 | [2] 1.04 | P. vulgatus RND KO 0.993 | P. vulgatus WT 0.991 | [3] 1.01 | [4] 0.988

CC[N+](CC)(CC)CCOc1cccc(OCC[N+](CC)(CC)CC)c1OCC[N+](CC)(CC)CC [Gallamine triethiodide]
inactive: [1] 1 | Shigella flexneri 1.02 | Vibrio cholerae 1.01 | [2] 1.02 | P. vulgatus RND KO 1.02 | P. vulgatus WT 1.02 | [3] 1.01 | [4] 1.01

CC1(C)O[C@@H]2C[C@H]3[C@@H]4C[C@H](F)C5=CC(=O)C=C[C@]5(C)[C@H]4[C@@H](O)C[C@]3(C)[C@]2(C(=O)CO)O1 [Flunisolide]
inactive: [1] 1.01 | Shigella flexneri 1.05 | Vibrio cholerae 1.06 | [2] 0.984 | P. vulgatus RND KO 1.03 | P. vulgatus WT 1.05 | [3] 1 | [4] 1.01

Nc1cc(-c2ccncc2)c[nH]c1=O [Amrinone]
inactive: [1] 1.01 | Shigella flexneri 1.06 | Vibrio cholerae 1.07 | [2] 1 | P. vulgatus RND KO 1.05 | P. vulgatus WT 1.06 | [3] 1 | [4] 1.02

CN(CCOc1ccc(CC2SC(=O)NC2=O)cc1)c1ccccn1 (stereo not given) [Rosiglitazone hydrochloride]
inactive: [1] 1.02 | Shigella flexneri 1.08 | Vibrio cholerae 1.01 | [2] 0.975 | P. vulgatus RND KO 1.06 | P. vulgatus WT 1.04 | [3] 1.02 | [4] 0.993

CNC(=C[N+](=O)[O-])NCCSCc1ccc(CN(C)C)o1 [Ranitidine hydrochloride]
inactive: [1] 1 | Shigella flexneri 1 | Vibrio cholerae 1.01 | [2] 1.01 | P. vulgatus RND KO 1.01 | P. vulgatus WT 0.985 | [3] 1.02 | [4] 1.01

OC(CCN1CCCCC1)(c1ccccc1)C1CC2C=CC1C2 (stereo not given) [Biperiden hydrochloride]
inactive: [1] 0.987 | Shigella flexneri 0.967 | Vibrio cholerae 0.934 | [2] 1 | P. vulgatus RND KO 0.994 | P. vulgatus WT 1.01 | [3] 1.01 | [4] 0.946

CN1CCN(CCCN2c3ccccc3Sc3ccc(C(F)(F)F)cc32)CC1 [Trifluoperazine dihydrochloride]
inactive: [1] 1.03 | Shigella flexneri 1.04 | Vibrio cholerae 1.01 | [2] 1.04 | P. vulgatus RND KO 0.974 | P. vulgatus WT 0.941 | [3] 1.02 | [4] 0.929

CCCN(CCC)S(=O)(=O)c1ccc(C(=O)O)cc1 [Probenecid]
inactive: [1] 1.02 | Shigella flexneri 1.03 | Vibrio cholerae 1.02 | [2] 1.02 | P. vulgatus RND KO 1 | P. vulgatus WT 1.02 | [3] 1.02 | [4] 0.895

CC(C)(O)c1ccccc1CC[C@@H](SCC1(CC(=O)O)CC1)c1cccc(/C=C/c2ccc3ccc(Cl)cc3n2)c1 [Montelukast]
inactive: [1] 1.02 | Shigella flexneri 1.04 | Vibrio cholerae 1.05 | [2] 1.01 | P. vulgatus RND KO 0.911 | P. vulgatus WT 0.875 | [3] 1 | [4] 1

CC1CS(=O)(=O)CCN1/N=C/c1ccc([N+](=O)[O-])o1 (stereo not given) [Nifurtimox]
active: Vibrio cholerae 0.00876 | P. vulgatus RND KO 0.0205 | P. vulgatus WT 0.00686
inactive: [1] 0.981 | Shigella flexneri 0.947 | [2] 0.99 | [3] 0.995 | [4] 0.962

CCOC1O[C@H]([C@@H](COCc2ccccc2)OCc2ccccc2)[C@H](OCc2ccccc2)[C@H]1O (stereo not given in full) [Tribenoside]
inactive: [1] 1 | Shigella flexneri 1.01 | Vibrio cholerae 1 | [2] 0.988 | P. vulgatus RND KO 0.946 | P. vulgatus WT 0.987 | [3] 1.01 | [4] 0.959

CN1CCOC(c2ccccc2)c2ccccc2C1 (stereo not given) [Nefopam hydrochloride]
inactive: [1] 0.987 | Shigella flexneri 0.993 | Vibrio cholerae 0.983 | [2] 1 | P. vulgatus RND KO 0.992 | P. vulgatus WT 0.982 | [3] 1 | [4] 0.988

Nc1nc(=O)[nH]cc1F [Flucytosine]
inactive: [1] 0.983 | Shigella flexneri 0.968 | Vibrio cholerae 0.961 | [2] 1.01 | P. vulgatus RND KO 0.996 | P. vulgatus WT 0.991 | [3] 1 | [4] 0.965

CC(=O)Oc1ccccc1C(=O)O [Acetylsalicylic acid]
inactive: [1] 1.04 | Shigella flexneri 1.04 | Vibrio cholerae 1.09 | [2] 1.02 | P. vulgatus RND KO 1.01 | P. vulgatus WT 1.01 | [3] 1.01 | [4] 1.01

CC(=O)Oc1ccccc1C(=O)Oc1ccccc1C(=O)O [Acetylsalicylsalicylic acid]
inactive: [1] 0.997 | Shigella flexneri 0.973 | Vibrio cholerae 0.983 | [2] 0.932 | P. vulgatus RND KO 0.998 | P. vulgatus WT 1.04 | [3] 0.999 | [4] 0.997

CC(=O)OC[C@H]1O[C@@H]([S-])[C@H](OC(C)=O)[C@@H](OC(C)=O)[C@@H]1OC(C)=O.CCP(CC)CC.[Au+] [Auranofin]
active: [1] 0.877 | Vibrio cholerae 0.67 | [2] 0.672 | P. vulgatus RND KO 0.00406
inactive: Shigella flexneri 1.01 | P. vulgatus WT 0.233 | [3] 0.855 | [4] 0.862

Oc1c(Cl)cc(Cl)c(Cl)c1Cc1c(O)c(Cl)cc(Cl)c1Cl [Hexachlorophene]
inactive: [1] 0.941 | Shigella flexneri 1.04 | [3] 0.972
active: Vibrio cholerae 0.0587 | [2] 0.411 | P. vulgatus RND KO 0.00764 | P. vulgatus WT 0.00869 | [4] 0.00738

O=C(Nc1ccc([N+](=O)[O-])cc1Cl)c1cc(Cl)ccc1O [Niclosamide]
inactive: [1] 0.995 | Shigella flexneri 0.983 | [3] 0.992
active: Vibrio cholerae 0.0756 | [2] 0.843 | P. vulgatus RND KO 0.0144 | P. vulgatus WT 0.0167 | [4] 0.00688

COc1cc(Cc2cnc(N)nc2N)cc(OC)c1OC [Trimethoprim]
active: [1] 0.197 | Shigella flexneri 0.0632 | Vibrio cholerae 0.0115 | [2] 0.157
inactive: P. vulgatus RND KO 0.45 | P. vulgatus WT 0.259 | [3] 0.147 | [4] 0.132

NCCc1ccc(O)c(O)c1 [Dopamine hydrochloride]
inactive: [1] 1.02 | Shigella flexneri 1.05 | Vibrio cholerae 0.989 | [2] 1.01 | P. vulgatus RND KO 1.03 | P. vulgatus WT 1.02 | [3] 1 | [4] 0.99
